We go through one molecule from ChEMBL document CHEMBL2218924, “A broad activity screen in support of a chemogenomic map for kinase signalling research and drug discovery” (Biochem J, 2013).

The residual activity is the signal under treatment as a percentage of the control signal.

The structures appear in SMILES notation.

Test [1] addresses T1, Ephrin type-A receptor 3 (Homo sapiens) (UniProt P29320).
T1 sequence (whole entry): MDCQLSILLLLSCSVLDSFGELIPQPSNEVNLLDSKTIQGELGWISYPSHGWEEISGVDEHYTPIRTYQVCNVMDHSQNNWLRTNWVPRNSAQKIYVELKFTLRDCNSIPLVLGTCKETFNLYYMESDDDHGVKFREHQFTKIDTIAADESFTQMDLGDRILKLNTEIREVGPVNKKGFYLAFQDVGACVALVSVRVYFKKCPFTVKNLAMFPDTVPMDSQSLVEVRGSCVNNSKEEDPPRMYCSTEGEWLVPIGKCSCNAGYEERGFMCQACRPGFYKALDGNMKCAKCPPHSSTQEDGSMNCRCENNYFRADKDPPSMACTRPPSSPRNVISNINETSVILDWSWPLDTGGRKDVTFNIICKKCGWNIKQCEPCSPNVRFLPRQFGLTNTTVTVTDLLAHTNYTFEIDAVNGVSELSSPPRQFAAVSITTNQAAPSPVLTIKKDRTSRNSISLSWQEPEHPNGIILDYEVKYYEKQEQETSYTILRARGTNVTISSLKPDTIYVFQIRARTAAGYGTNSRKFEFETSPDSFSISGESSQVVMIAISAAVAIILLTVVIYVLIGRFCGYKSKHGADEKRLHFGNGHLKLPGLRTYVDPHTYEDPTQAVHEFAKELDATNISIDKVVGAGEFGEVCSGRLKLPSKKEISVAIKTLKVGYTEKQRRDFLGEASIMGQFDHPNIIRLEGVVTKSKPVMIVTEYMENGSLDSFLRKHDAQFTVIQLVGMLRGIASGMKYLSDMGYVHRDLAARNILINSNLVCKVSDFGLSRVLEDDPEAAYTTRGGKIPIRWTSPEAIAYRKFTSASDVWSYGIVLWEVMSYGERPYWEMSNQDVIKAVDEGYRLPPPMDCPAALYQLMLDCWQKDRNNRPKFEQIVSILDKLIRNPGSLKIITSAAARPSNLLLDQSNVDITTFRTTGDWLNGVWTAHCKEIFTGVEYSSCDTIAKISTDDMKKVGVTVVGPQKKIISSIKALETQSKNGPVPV
Particulars: at 10 µM.

Test [2] addresses Ephrin type-A receptor 4 (Homo sapiens) (UniProt P54764). The following applies: at 1 µM.
Test [3] has the same target. The following applies: at 10 µM.
Test [4] deals with Ephrin type-A receptor 5 (Homo sapiens) (UniProt P54756). Particulars: at 1 µM.
For test [5] the target is unchanged. Particulars: at 10 µM.
The target of test [6] is Ephrin type-A receptor 7 (Homo sapiens) (UniProt Q15375). Particulars: at 1 µM.
For test [7] the target is unchanged. Particulars: at 10 µM.
In test [8] the target is T2, Ephrin type-A receptor 8 (Homo sapiens) (UniProt P29322).
T2 sequence (whole entry): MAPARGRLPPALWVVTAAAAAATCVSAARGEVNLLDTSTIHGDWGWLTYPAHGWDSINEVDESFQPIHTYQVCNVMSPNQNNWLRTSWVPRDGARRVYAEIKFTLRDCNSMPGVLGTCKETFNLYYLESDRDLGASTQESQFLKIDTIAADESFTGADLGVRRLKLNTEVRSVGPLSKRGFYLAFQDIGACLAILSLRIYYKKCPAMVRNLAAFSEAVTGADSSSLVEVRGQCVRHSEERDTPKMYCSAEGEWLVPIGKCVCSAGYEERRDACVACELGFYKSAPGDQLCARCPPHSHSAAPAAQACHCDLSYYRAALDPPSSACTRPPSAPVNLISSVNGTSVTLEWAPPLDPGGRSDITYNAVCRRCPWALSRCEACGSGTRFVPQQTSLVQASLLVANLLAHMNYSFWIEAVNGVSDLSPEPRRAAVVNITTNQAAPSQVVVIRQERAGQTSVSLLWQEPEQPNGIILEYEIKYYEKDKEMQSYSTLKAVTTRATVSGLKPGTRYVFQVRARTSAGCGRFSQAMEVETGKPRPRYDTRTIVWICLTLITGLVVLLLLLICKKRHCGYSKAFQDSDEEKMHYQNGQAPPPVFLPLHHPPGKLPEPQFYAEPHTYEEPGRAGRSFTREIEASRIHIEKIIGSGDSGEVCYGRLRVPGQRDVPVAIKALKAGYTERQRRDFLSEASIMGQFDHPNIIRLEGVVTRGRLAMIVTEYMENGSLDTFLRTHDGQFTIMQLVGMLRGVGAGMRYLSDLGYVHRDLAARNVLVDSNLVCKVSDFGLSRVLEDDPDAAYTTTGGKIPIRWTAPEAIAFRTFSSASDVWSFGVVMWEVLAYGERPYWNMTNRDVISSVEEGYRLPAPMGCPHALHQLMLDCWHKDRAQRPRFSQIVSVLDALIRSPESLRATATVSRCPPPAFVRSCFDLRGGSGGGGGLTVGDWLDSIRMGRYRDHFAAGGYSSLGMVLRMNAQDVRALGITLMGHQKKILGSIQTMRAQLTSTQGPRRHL
The following applies: at 1 µM.

Test [9] concerns the target T2, Ephrin type-A receptor 8 (Homo sapiens). The following applies: at 10 µM.
Test [10] addresses T3, Ephrin type-B receptor 1 (Homo sapiens) (UniProt P54762).
T3 sequence (whole entry): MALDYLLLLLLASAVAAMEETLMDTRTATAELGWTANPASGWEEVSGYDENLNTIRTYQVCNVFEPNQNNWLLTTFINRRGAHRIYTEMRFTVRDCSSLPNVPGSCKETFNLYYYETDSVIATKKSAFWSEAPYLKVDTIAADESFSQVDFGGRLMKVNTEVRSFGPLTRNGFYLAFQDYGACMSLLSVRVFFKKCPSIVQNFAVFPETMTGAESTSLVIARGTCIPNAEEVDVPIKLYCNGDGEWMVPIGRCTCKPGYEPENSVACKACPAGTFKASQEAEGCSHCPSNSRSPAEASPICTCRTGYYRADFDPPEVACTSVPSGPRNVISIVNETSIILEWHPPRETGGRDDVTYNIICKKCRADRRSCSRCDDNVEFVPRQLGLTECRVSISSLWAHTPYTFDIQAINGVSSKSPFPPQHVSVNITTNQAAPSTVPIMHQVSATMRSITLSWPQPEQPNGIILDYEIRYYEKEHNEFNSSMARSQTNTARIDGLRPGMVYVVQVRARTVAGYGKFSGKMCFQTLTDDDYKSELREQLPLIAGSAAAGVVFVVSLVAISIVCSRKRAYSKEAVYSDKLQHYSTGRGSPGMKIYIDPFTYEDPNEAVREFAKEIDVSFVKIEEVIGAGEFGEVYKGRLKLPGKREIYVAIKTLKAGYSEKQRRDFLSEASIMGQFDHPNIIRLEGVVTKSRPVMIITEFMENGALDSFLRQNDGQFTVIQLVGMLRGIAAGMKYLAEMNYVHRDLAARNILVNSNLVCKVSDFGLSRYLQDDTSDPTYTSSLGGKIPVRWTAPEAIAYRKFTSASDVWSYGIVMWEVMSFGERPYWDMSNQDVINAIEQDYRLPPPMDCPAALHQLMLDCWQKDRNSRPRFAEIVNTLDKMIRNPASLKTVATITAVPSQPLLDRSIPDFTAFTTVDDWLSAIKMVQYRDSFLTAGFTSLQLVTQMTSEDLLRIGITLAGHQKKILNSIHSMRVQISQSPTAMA
Particulars: at 1 µM.

Sequence of Ephrin type-A receptor 5 (Homo sapiens) (P54756 whole entry): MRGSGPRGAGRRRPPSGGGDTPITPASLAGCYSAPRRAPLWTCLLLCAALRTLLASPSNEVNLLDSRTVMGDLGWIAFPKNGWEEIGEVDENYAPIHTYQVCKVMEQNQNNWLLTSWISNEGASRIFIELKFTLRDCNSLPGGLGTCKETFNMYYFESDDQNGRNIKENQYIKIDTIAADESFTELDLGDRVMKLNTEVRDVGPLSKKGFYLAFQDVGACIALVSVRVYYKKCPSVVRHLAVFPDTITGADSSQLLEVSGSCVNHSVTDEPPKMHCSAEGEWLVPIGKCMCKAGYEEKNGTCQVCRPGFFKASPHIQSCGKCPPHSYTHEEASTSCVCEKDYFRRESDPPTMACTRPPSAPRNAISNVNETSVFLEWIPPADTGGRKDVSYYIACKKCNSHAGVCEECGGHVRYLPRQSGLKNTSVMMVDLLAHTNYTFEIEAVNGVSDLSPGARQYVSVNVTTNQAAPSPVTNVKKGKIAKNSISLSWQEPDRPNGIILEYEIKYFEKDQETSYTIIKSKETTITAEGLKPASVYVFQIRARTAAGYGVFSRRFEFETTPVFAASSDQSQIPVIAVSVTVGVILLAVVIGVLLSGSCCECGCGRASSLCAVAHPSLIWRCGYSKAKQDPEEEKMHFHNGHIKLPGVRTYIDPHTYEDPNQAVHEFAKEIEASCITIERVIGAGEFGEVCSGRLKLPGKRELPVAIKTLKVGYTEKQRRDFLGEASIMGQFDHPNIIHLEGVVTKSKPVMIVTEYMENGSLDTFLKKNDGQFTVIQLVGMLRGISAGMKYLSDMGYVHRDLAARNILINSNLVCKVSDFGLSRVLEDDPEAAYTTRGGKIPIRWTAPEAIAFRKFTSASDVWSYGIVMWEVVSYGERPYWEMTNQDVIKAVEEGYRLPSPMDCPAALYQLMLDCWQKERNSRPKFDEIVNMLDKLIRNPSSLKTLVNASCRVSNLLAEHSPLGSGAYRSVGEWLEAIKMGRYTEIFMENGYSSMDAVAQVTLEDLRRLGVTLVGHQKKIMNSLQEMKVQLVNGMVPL
Sequence of Ephrin type-A receptor 7 (Homo sapiens) (Q15375 28-998 limits assumed): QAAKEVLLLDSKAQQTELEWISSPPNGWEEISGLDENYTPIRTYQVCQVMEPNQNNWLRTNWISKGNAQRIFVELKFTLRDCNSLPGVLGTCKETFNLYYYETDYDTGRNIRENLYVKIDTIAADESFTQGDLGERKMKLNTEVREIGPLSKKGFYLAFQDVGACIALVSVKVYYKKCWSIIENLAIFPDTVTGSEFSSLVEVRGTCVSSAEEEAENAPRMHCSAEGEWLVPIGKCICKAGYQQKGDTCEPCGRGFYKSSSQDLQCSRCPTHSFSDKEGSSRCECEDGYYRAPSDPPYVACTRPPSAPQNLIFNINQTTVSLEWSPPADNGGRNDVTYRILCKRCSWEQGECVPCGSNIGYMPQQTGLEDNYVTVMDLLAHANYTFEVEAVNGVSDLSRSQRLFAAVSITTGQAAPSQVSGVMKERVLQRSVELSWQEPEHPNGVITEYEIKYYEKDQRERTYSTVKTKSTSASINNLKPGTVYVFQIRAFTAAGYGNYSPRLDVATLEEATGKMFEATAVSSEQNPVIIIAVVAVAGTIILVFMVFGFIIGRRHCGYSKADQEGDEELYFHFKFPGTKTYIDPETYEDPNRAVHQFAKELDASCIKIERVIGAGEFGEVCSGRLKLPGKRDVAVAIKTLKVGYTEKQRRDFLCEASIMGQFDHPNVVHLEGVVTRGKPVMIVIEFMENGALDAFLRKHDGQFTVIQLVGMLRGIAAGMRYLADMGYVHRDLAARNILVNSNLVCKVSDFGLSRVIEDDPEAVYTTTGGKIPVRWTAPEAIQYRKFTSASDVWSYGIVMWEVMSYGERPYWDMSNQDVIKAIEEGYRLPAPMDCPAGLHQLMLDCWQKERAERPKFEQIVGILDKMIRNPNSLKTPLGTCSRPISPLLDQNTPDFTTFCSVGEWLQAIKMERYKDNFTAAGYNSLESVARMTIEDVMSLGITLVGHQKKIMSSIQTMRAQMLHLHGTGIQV
Sequence of Ephrin type-A receptor 4 (Homo sapiens) (P54764 whole entry): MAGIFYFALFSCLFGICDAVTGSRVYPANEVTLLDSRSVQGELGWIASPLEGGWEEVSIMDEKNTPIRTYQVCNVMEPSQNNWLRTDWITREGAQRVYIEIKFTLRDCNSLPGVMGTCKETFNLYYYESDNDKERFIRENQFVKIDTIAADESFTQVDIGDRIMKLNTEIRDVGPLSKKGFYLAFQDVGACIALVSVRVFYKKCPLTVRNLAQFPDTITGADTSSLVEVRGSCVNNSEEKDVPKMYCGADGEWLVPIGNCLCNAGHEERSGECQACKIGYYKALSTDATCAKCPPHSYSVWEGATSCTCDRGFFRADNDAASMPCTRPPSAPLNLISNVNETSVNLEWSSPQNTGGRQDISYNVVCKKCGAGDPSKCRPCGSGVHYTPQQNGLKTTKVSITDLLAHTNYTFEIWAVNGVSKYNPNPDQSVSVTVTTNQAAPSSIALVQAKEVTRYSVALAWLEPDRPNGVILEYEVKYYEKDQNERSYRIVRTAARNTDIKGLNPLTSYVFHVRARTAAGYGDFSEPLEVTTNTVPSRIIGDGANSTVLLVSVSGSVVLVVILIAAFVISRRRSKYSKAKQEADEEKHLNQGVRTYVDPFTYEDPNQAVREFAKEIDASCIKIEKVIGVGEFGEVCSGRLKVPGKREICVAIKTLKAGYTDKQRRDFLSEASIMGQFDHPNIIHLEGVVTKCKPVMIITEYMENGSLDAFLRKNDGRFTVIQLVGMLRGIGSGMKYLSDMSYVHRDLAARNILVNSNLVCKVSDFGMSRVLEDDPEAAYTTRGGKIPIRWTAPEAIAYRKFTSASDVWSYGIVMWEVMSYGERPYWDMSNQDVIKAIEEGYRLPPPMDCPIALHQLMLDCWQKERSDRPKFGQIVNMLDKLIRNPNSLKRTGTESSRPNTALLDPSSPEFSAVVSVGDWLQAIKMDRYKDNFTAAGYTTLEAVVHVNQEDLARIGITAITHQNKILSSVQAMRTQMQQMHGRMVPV

As to `CCN(CC)CCCCN1c2ccccc2Oc2ccc(Cl)cc21`, the residual activity in test [1] stood at 97%; in [2] it was 116%; in test [3], 100%; in test [4] it was 108%; in test [5], 113%; in test [6], 105%. Besides, the residual activity in test [7] turned out to be 103%; in test [8], 98%; in test [9], 114%; in test [10], 100%.
